According to PubChem BioAssay (EPA / NIEHS):
Results filed as inconclusive are left out. Activity calls are given as the source filed them. Rule for the calls, unless noted: active = hit-call score of the fitted dose curve at least 0.9, where 1 is the maximum; inactive = score below 0.9.

How the values were obtained:
[1] = target: Bile acid receptor (Homo sapiens) (UniProt Q96RI1); experiment: ATG_FXR_TRANS: Attagene TRANS-FACTORIAL HepG2 Assay for Farnesoid X Receptor (FXR) (AID 2282979; active = hit-call score of the fitted dose curve at least 0.9, where 1 is the maximum;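 note: hits raise reporter mRNA above DMSO so AC50 marks FXR activation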); conditions: HepG2 Attagene TRANS FXR-GAL4 reporter transcription
Sequence of Bile acid receptor (Homo sapiens) (Q96RI1 whole entry, looked up, the tested form may be a part): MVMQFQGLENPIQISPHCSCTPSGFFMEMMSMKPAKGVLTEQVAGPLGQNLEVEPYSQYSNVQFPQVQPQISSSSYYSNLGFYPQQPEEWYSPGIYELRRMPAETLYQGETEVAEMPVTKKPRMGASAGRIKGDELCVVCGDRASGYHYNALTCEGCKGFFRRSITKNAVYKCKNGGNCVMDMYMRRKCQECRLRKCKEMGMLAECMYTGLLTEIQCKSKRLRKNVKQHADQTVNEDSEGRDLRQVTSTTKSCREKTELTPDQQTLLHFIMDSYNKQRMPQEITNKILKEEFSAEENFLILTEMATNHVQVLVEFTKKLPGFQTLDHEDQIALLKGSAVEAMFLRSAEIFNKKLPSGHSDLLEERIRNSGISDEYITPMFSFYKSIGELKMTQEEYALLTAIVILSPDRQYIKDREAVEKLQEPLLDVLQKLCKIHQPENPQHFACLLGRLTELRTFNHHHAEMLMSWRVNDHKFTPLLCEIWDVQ
Outline: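 Chimeric FXR-GAL4 activity in transiently transfected human HepG2 liver cells is scored as induction of reporter mRNA after 24 h of dosing. Detection uses RT-PCR with fluorescent labelling and capillary electrophoresis, with DMSO serving as baseline.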

[2] = target: Hepatocyte nuclear factor 4-alpha (Homo sapiens) (UniProt P41235); experiment: ATG_HNF4a_TRANS: Attagene TRANS-FACTORIAL HepG2 Assay for human Hepatocyte Nuclear Factor 4 alpha (HNF4a) (AID 2282982; active = hit-call score of the fitted dose curve at least 0.9, where 1 is the maximum); conditions: HepG2 HNF4a transactivation reporter, mRNA readout
Sequence of Hepatocyte nuclear factor 4-alpha (Homo sapiens) (P41235 whole entry, looked up, the tested form may be a part): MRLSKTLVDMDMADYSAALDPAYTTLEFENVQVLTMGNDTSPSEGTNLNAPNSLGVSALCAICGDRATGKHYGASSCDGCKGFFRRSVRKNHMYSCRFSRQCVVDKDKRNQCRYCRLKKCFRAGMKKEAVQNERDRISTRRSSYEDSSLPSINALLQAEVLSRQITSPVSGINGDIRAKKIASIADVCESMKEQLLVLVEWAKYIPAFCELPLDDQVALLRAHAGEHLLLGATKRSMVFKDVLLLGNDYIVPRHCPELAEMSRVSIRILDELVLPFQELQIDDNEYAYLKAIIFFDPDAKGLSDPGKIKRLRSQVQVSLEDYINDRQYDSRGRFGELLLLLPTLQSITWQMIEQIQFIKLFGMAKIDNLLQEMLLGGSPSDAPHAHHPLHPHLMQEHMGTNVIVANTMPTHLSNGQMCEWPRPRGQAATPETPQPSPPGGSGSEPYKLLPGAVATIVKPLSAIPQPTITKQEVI
Outline: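 Readout is fluorescent reporter-transcript fragments resolved by capillary electrophoresis after RT-PCR from HepG2 cells dosed for 24 h. Cells carried transfected GAL4-UAS reporter constructs measuring exogenous NR-GAL4 chimera activity; DMSO served as baseline.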

[3] = ATG_M_06_TRANS: Attagene TRANS-FACTORIAL HepG2 Assay for M06 Transcription Factor (Internal Marker) (AID 2282983; active = hit-call score of the fitted dose curve at least 0.9, where 1 is the maximum); conditions: HepG2 Attagene TRANS M06 internal marker reporter
Outline: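 Measured by capillary electrophoresis of fluorescently labelled RT-PCR products, this endpoint reflects reporter mRNA in HepG2 cells harbouring exogenous NR-GAL4 reporter constructs after 24 h exposure, with DMSO as baseline.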

[4] = target: Nuclear respiratory factor 1 (Homo sapiens) (UniProt Q16656); experiment: ATG_NRF1_CIS: Attagene CIS-FACTORIAL HepG2 Assay for human Nuclear Respiratory Factor 1 (NRF1) Orphan Gene (AID 2282987); conditions: HepG2 NRF1 cis-element reporter, Attagene multiplex; actives raise or lower the signal
Sequence of Nuclear respiratory factor 1 (Homo sapiens) (Q16656 whole entry, looked up): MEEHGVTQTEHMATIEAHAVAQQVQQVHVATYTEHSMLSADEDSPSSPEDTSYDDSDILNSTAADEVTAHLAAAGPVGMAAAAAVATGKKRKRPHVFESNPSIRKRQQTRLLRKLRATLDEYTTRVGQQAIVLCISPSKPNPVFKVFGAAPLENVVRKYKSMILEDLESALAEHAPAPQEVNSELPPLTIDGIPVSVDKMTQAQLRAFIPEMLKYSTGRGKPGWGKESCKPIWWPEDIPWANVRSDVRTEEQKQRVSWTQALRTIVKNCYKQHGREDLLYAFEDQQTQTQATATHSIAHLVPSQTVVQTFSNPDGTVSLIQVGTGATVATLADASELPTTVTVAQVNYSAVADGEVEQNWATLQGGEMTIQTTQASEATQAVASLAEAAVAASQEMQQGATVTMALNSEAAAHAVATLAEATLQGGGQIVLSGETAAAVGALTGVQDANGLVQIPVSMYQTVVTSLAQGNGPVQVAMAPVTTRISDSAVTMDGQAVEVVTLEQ
Outline: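 Endogenous NRF1-driven reporter transcription measured in transiently transfected human HepG2 liver cells. Readout: reporter mRNA by RT-PCR and capillary electrophoresis with fluorescence detection, 24 h post-dosing. Gain or loss of signal fitted relative to DMSO baseline.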

[5] = ATG_NFI_CIS: Attagene CIS-FACTORIAL HepG2 Assay for human Nuclear Factor I (NFI) (AID 2282989); conditions: HepG2 cis-regulatory reporter, NFI response element transcription; actives raise or lower the signal
Outline: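 Endogenous TF activity in HepG2 cells transiently transfected with cis-element-driven multiplexed reporter units, read 24 h after dosing. Reporter mRNA quantified by RT-PCR, 6-FAM labelling, HpaI digestion and capillary electrophoresis; bidirectional fit versus DMSO.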

[6] = target: Myc proto-oncogene protein (Homo sapiens) (UniProt P01106); experiment: ATG_Myc_CIS: Attagene CIS-FACTORIAL HepG2 Assay for human Myelocytomatosis (Myc) Proto-Oncogene Transcription Factor (AID 2282990); conditions: HepG2, Attagene cis-reporter transcription factor activity; actives raise or lower the signal
Sequence of Myc proto-oncogene protein (Homo sapiens) (P01106 whole entry, looked up): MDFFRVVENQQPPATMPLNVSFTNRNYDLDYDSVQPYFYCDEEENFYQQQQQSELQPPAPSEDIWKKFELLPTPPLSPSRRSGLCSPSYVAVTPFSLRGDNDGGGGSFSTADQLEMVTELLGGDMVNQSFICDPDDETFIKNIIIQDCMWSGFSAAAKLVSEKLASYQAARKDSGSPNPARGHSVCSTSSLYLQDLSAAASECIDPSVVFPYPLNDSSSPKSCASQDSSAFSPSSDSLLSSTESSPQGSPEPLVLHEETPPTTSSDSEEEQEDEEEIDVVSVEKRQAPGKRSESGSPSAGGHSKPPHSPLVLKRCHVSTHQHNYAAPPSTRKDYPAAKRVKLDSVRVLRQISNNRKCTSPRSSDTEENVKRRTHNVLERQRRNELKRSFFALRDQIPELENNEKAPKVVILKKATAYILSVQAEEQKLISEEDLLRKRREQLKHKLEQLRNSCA
Outline: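 HepG2, transient MRTU transfection (cis promoters, endogenous TFs); 24 h dosing; TriZol RNA → oligo(dT) RT → PCR → 6-FAM primer extension → HpaI cut → CE. Bidirectional fit vs DMSO.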

[7] = ATG_NRF2_ARE_CIS: Attagene CIS-FACTORIAL HepG2 Assay for human Nuclear Factor Erythroid 2 Related Factor 2 (NFR2) response to Antioxidant Response Elements (ARE) (AID 2282992); conditions: HepG2 Attagene ARE/NRF2 reporter, transcription factor activity; actives raise or lower the signal
Outline: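 Multiplexed reporter mRNA profiling in HepG2 after a 24 h chemical exposure. Curves fitted in both directions relative to DMSO negative control.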

[8] = ATG_Oct_MLP_CIS: Attagene CIS-FACTORIAL HepG2 Assay for human Octamer-Binding Transcription Factor (Oct) (AID 2282993); conditions: HepG2 Attagene cis-factorial Oct reporter, mRNA; actives raise or lower the signal
Outline: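 HepG2 cells transiently transfected with cis-element-driven reporter transcription units (endogenous TF activity); 24 h compound exposure. Reporter mRNA quantified by RT-PCR, 6-FAM labelling, HpaI digestion and capillary electrophoresis; bidirectional fit versus DMSO baseline.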

[9] = target: Cellular tumor antigen p53 (Homo sapiens) (UniProt P04637); experiment: ATG_p53_CIS: Attagene CIS-FACTORIAL HepG2 Assay for human p53 Transcription Factor (AID 2282994); conditions: HepG2 p53 cis-element reporter, Attagene mRNA; actives raise or lower the signal
Sequence of Cellular tumor antigen p53 (Homo sapiens) (P04637 whole entry, looked up): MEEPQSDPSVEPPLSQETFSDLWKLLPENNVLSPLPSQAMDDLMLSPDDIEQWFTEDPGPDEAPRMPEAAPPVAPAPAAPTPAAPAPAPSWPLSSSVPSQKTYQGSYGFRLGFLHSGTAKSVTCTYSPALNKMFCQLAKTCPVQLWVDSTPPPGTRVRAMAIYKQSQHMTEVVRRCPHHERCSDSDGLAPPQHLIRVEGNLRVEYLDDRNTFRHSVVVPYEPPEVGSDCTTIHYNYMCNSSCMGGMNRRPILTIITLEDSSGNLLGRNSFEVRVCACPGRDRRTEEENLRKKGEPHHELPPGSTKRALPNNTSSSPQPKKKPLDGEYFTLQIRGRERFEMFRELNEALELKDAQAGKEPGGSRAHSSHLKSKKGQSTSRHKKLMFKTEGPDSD
Outline: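 Multiplexed reporter mRNA assay in human HepG2 liver cells; cis-regulated units report endogenous factor activity. Values come from bidirectional curve fitting against DMSO negative control after 24 h treatment.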

[10] = target: Glucocorticoid receptor (Homo sapiens) (UniProt P04150); experiment: ATG_GR_TRANS: Attagene TRANS-FACTORIAL HepG2 Assay for human Glucocorticoid Receptor (GR) (AID 2282978; active = hit-call score of the fitted dose curve at least 0.9, where 1 is the maximum;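 note: activators score as hits since higher reporter transcript over DMSO is fitted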); conditions: HepG2 Attagene TRANS GR reporter, mRNA transcription
Sequence of Glucocorticoid receptor (Homo sapiens) (P04150 whole entry, looked up, the tested form may be a part): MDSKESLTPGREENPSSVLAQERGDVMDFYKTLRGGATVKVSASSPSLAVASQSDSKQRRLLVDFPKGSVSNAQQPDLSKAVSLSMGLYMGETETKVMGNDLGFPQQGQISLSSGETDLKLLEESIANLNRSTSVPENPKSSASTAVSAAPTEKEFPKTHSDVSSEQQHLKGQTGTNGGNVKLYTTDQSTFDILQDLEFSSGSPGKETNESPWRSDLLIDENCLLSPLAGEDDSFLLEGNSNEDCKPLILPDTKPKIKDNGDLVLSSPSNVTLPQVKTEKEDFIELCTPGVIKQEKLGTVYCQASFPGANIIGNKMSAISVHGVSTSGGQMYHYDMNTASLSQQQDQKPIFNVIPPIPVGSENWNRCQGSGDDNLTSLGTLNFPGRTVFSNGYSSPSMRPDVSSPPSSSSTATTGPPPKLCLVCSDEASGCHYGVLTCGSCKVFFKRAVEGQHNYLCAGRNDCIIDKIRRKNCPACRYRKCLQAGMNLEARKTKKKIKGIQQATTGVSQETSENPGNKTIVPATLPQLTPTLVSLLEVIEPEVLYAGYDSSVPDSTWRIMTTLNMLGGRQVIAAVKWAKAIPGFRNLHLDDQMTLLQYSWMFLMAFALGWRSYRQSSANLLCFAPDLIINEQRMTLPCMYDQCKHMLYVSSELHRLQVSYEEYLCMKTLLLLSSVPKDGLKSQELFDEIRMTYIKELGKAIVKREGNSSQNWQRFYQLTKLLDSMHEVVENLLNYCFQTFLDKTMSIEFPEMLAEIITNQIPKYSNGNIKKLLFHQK
Outline: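 Transient MRTU transfection of HepG2 (GAL4-UAS reporters, exogenous NR-GAL4 chimeras), 24 h dosing. Readout: reporter transcript via RT-PCR + capillary electrophoresis fluorescence. Positive direction vs DMSO baseline.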

[11] = target: Transcriptional activator Myb (Homo sapiens) (UniProt P10242); experiment: ATG_Myb_CIS: Attagene CIS-FACTORIAL HepG2 Assay for human Myeloblastosis (Myb) Proto-Oncogene Transcription Factor (AID 2282986); conditions: HepG2 Attagene CIS-FACTORIAL Myb reporter transcription; actives raise or lower the signal
Sequence of Transcriptional activator Myb (Homo sapiens) (P10242 whole entry, looked up): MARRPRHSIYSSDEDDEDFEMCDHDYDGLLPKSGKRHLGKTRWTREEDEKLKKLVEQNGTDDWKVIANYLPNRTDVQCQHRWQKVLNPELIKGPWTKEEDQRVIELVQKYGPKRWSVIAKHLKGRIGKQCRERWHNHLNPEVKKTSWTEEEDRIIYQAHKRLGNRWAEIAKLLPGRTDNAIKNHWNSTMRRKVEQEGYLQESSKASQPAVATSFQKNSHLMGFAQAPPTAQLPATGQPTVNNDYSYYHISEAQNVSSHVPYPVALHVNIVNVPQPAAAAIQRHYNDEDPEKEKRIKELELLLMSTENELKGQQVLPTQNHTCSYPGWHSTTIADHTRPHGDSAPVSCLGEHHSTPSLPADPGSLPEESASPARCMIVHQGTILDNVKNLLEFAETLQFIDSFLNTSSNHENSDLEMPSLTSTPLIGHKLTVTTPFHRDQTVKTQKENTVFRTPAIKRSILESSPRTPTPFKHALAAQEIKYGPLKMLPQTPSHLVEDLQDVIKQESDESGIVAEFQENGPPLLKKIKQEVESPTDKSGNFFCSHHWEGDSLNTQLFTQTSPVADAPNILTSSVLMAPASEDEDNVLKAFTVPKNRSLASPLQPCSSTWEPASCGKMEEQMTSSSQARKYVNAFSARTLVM
Outline: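 HepG2, transient MRTU transfection (cis-element promoters, endogenous TF activity), 24 h compound exposure. Readout: reporter mRNA via RT-PCR, 6-FAM labeling, HpaI digest, capillary electrophoresis. Gain/loss fit vs DMSO.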

[12] = ATG_NF_kB_CIS: Attagene CIS-FACTORIAL HepG2 Assay for human Nuclear Factor Kappa B (NF-kB) (AID 2282991); conditions: HepG2 Attagene cis-factorial NF-kB reporter mRNA; actives raise or lower the signal
Outline: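 Read-out: reporter transcript levels quantified by RT-PCR plus capillary electrophoresis of 6-FAM-labelled, HpaI-cut fragments. Transfected HepG2 cells, 24 h compound exposure, endogenous NF-kB-driven cis element; gain or loss scored versus DMSO.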

[13] = target: Oxysterols receptor LXR-alpha (Homo sapiens) (UniProt Q13133); experiment: ATG_LXRa_TRANS: Attagene TRANS-FACTORIAL HepG2 Assay for human Liver X Receptor alpha (LXRa) (AID 2282980; active = hit-call score of the fitted dose curve at least 0.9, where 1 is the maximum); conditions: HepG2 Attagene TRANS reporter, LXRa transactivation
Sequence of Oxysterols receptor LXR-alpha (Homo sapiens) (Q13133 whole entry, looked up): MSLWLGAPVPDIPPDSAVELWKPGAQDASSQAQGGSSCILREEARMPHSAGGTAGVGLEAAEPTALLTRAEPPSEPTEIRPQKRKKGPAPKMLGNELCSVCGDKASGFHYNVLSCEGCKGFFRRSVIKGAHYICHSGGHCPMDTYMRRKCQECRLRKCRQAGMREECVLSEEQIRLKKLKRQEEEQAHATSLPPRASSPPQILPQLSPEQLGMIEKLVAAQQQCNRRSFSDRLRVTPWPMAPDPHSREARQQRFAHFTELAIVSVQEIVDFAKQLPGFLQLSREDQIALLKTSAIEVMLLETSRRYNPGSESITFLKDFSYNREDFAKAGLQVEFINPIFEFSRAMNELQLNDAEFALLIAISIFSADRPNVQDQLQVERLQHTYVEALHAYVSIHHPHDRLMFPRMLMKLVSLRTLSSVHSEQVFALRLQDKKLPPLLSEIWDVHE
Outline: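 Transient HepG2 transfectants, 24 h dosing, RT-PCR/CE mRNA reporter quantitation; gain-of-signal vs DMSO.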

[14] = target: Oxysterols receptor LXR-beta (Homo sapiens) (UniProt P55055); experiment: ATG_LXRb_TRANS: Attagene TRANS-FACTORIAL HepG2 Assay for human Liver X Receptor beta (LXRb) (AID 2282981; active = hit-call score of the fitted dose curve at least 0.9, where 1 is the maximum); conditions: HepG2 Attagene TRANS GAL4-LXRb reporter, mRNA
Sequence of Oxysterols receptor LXR-beta (Homo sapiens) (P55055 whole entry, looked up, the tested form may be a part): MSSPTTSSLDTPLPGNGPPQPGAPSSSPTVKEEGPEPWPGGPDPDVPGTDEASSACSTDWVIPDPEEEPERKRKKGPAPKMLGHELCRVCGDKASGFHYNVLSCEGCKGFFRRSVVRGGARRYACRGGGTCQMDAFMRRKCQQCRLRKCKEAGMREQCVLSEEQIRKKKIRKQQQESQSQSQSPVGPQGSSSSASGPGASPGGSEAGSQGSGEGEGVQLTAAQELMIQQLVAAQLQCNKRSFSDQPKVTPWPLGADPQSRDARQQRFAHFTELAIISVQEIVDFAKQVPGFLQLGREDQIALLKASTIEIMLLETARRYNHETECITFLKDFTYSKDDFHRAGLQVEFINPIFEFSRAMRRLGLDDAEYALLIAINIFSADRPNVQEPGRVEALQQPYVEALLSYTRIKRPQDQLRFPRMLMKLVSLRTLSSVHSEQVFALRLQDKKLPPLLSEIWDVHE
Outline: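 Transient transfection HepG2 (multiplexed RTUs, GAL4-UAS); NR-Gal4 chimera; 24 h exposure; RNA → RT-PCR → 6-FAM primer extension → HpaI → CE; increase vs DMSO.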

[15] = ATG_M_32_TRANS: Attagene TRANS-FACTORIAL HepG2 Assay for M32 Transcription Factor (Internal Marker) (AID 2282984; active = hit-call score of the fitted dose curve at least 0.9, where 1 is the maximum;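 note: transcript level of a background control reporter unit measured by RT-PCR and capillary electrophoresis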); conditions: HepG2 Attagene TRANS M32 internal marker reporter
Outline: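 Measures reporter mRNA induction in human HepG2 liver cells after 24 h chemical treatment. Transcripts from transiently transfected GAL4-UAS reporter units are amplified, fluorescently labelled and sized by capillary electrophoresis; gain of signal relative to DMSO.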

[16] = target: Nuclear receptor subfamily 4 group A member 2 (Homo sapiens) (UniProt P43354); experiment: ATG_NURR1_TRANS: Attagene TRANS-FACTORIAL HepG2 Assay for human Nuclear Receptor Related Protein 1 (NURR1) (AID 2282985; active = hit-call score of the fitted dose curve at least 0.9, where 1 is the maximum); conditions: HepG2 Attagene TRANS reporter, mRNA readout
Outline: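 Transient transfection of HepG2, human liver cells, with multiple GAL4-UAS reporter transcription units. Cells dosed 24 h, RNA isolated, reverse-transcribed, PCR-amplified, FAM-labelled, HpaI-digested, sized by capillary electrophoresis. DMSO served as negative control.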

With C=CC(O)CCCCC (stereo not drawn) the outcome [1] was “inactive”, the outcome [2] was “inactive” and the outcome [3] was “inactive”. The outcome [4] was “inactive”, the outcome [5] was “inactive” and the outcome [6] was “inactive”. For the same compound, the AC50 [7] was 38 µM (active), the AC50 [8] was 45.6 µM (active) and the outcome [9] was “inactive”.

In the case of CCOC(=O)C(=O)OCC, the outcome [10] is reported as “inactive”, the outcome [2] is reported as “inactive” and the outcome [11] is reported as “inactive”. For the same compound, the outcome [4] was “inactive”, the outcome [5] was “inactive” and the outcome [6] was “inactive”. For the same compound, the outcome [12] was “inactive”, the outcome [7] was “inactive” and the outcome [8] was “inactive”. The outcome [9] was “inactive”.

For CC1=C(C=O)C(C)(C)CCC1, the outcome [1] was “inactive”, the outcome [13] was “inactive” and the outcome [14] was “inactive”. For the same compound, the outcome [3] was “inactive”, the outcome [4] was “inactive” and the outcome [5] was “inactive”. For the same compound, the outcome [6] was “inactive”, the outcome [12] was “inactive” and the outcome [7] was “inactive”. The outcome [8] was “inactive”.

For CC(=O)C1C(=O)C=C(C)OC1=O (stereo not drawn), the outcome [1] was “inactive”, the outcome [3] was “inactive” and the outcome [15] was “inactive”. The outcome [16] was “inactive”, the outcome [11] was “inactive” and the outcome [4] was “inactive”. The outcome [5] was “inactive”, the outcome [6] was “inactive” and the outcome [7] was “inactive”. The outcome [8] was “inactive” and the outcome [9] was “inactive”.

With OCCCO the outcome [10] was “inactive”, the outcome [2] was “inactive” and the outcome [15] was “inactive”. The outcome [11] was “inactive”, the outcome [4] was “inactive” and the outcome [5] was “inactive”. The outcome [6] was “inactive”, the outcome [12] was “inactive” and the outcome [7] was “inactive”. The outcome [8] was “inactive” and the outcome [9] was “inactive”.

With CCc1cccc(O)c1 the outcome [1] was “inactive”, the outcome [13] was “inactive” and the outcome [2] was “inactive”. For the same compound, the outcome [3] was “inactive”, the outcome [15] was “inactive” and the outcome [11] was “inactive”. The outcome [4] was “inactive”, the outcome [5] was “inactive” and the outcome [6] was “inactive”. For the same compound, the outcome [7] was “inactive”, the outcome [8] was “inactive” and the outcome [9] was “inactive”.
